aSyn UTR act: Activators working through SNCA 5'UTR binding (MLPCN); alpha-synuclein 5'UTR reporter, activators screen; activity score, % (tested at 7.5 µM), hits read low; hit rate 7.1% among 300,000; AID 1814; in the data active = activity score below about -60%
Numbers stand for hits; n = inactive. These entries were drawn from the full list.

SMILES	aSyn UTR act
COc1ccc(CN=C2NN=C(c3ccccc3)CS2)cc1	-114
Cc1ccc(NC(=O)C2Cc3ccccc3O/C2=N\O)cc1C (stereo not drawn)	-127.4
CC1=C/C(=C\C=C(C#N)C#N)N(C)c2ccccc21	-102
O=C(COc1ccccc1-c1ccccc1)NNC(=O)NC1CCCCC1	-83
COc1cccc2cc(-c3ccnc(N)n3)oc12	-80
CC(C)(C)C(=O)NC(=S)NNC(=O)c1ccc(-c2ccccc2)cc1	n
COc1ccc(Cl)cc1NC(=O)C1Cc2ccccc2CN1S(C)(=O)=O (stereo not drawn)	n
C(=N\N1CCN(Cc2ccccc2)CC1)/c1ccccc1	-64
Cc1ccc(C(=O)Nc2ccc(SC(F)F)cc2)s1	-161
CN(C)c1ccc(/C=C2/SC(=O)N(CCN=C3NS(=O)(=O)c4ccccc43)C2=O)cc1	-66.0
O=C(COc1ccccc1)NCCSc1ccccc1	-99.4
O=C(Nc1ccccc1)Nc1nnc(-c2ccccc2)s1	-161.6
CCC/C=N/Nc1nc2ccccc2s1	-244.1
CCCC(=O)Nc1ccc(C(=O)N/N=C/c2ccc([N+](=O)[O-])o2)cc1	n
O=C(Cc1noc2ccccc12)Nc1ccccn1	-89
COc1ccccc1C(=O)N/N=C/c1ccc(Cl)s1	-179
O=C1C2C3C=CC(C4CC34)C2C(=O)N1/N=C/c1c[nH]c2ccccc12 (stereo not drawn)	-141
NC(=O)Cn1c(=O)n(Cc2ccco2)c(=O)c2c3c(sc21)CCCCC3	-80
COc1ccc(NC(=O)c2ccc3c(c2)N(C)CCS3)cc1	-148
CCOc1ccc(-c2nc(CSc3nnc(N)s3)cs2)cc1	-90.3
COc1ccc(OC)c(C=Nc2ccccc2-c2nc3ccccc3[nH]2)c1	-212
Cc1ccc(O)c(N/C=C/C(=O)c2ccc(F)cc2)c1	-259
C=CCSc1n[nH]c(-c2ccc(OC)cc2)n1	-165
Cc1ccc(C(=O)c2cc3ccccc3o2)cc1	-170
CN(C)S(=O)(=O)c1ccc(C(=O)Nc2nc(-c3cc4ccccc4o3)cs2)cc1	-137
SMILES	aSyn UTR act
Cc1c(NC(=O)c2ccccc2N)cccc1C(=O)O	-155
O=C(Nc1ccc2c(c1)OCCO2)c1cccc(Cl)c1Cl	-140
COC(=O)N/N=C/c1ccc(-c2cc(Cl)cc(Cl)c2)o1	n
COc1ccc(C2CC(c3ccc(Br)cc3)=NN2C(=S)Nc2ccccc2)cc1 (stereo not drawn)	-78
CC(C)(C)c1ccc(S(=O)(=O)CCc2ccccn2)cc1	-96
COc1ccc(-c2cc(C(=O)OCC(=O)NC(C)C)c3ccccc3n2)cc1	-65
CC(C)Sc1nnc(NC(=O)c2ccc3c(c2)OCO3)s1	-118
Cc1c(CC(=O)NC(C)C)c(=O)oc2cc3c(cc12)CCC(C)(C)O3	-78.1
CCOc1ccc(N2Nc3n[nH]c(N)c3N2)cc1	-65
O=C(CN1CCCCC1)Nc1nc(-c2ccccc2)cs1	-76.7
CCOC(=O)C1(Cc2cccc(OC)c2)CCCN(C(=O)CCN2CCCO2)C1 (stereo not drawn)	-111.9
CCOc1ccc(-c2ccc(SCc3ccccn3)nn2)cc1	-131.9
COC(=O)c1ccc(NC(=O)CN(c2ccc(OC)cc2)S(C)(=O)=O)cc1	-176.4
Cn1c(-c2cc3ccc(OC(=O)C(C)(C)C)cc3oc2=O)nc2ccccc21	-117
COc1cc2ccccc2cc1C(=O)Nc1ccc(O)cc1	-138
O=C(O)c1ccc(N/N=C/c2ccc(F)c(F)c2)cc1	-73
CCOC(=O)C1(Cc2cccc(OC)c2)CCCN(C(=O)CCc2cccnc2)C1 (stereo not drawn)	-133
NC(=O)C1=C[C@H](C2CCCCC2)C[C@H](OCc2ccc(CO)cc2)O1	-98
CC(=O)Nc1ccc2nc(N)sc2c1	-107
Cc1ccc2oc(C(=O)Nc3nnc(C)s3)c(C)c2c1	-67.8
COc1ccc(-c2nnc(-c3cccnc3)o2)cc1	-111.5
Cc1ccccc1C(=O)Oc1ccc2ccc(O)cc2c1	-162.2
Cc1nc(NC(C)C)c2cnn(CCc3ccccc3)c2n1	-133
C(=N\N1CCN(c2ccccc2)CC1)/c1ccccc1	-122.8
Cc1cc([N+](=O)[O-])ccc1NC(=O)c1csc(C)c1C	-98
SMILES	aSyn UTR act
Cc1cc(/C=C2/SC(=O)N(CC(=O)N3CCOCC3)C2=O)c(C)n1-c1ccccc1F	-143.2
CC(C)c1ccc(NC(=O)c2csnn2)cc1	-98
c1cncc(CNc2cccc(-c3nc4ccccc4[nH]3)c2)c1	-145
O=C(/C=C\c1ccco1)NC(=S)Nc1ccccc1O	-74.3
CN(C(=O)COC(=O)c1nc(Cl)c(Cl)c(Cl)c1Cl)C1CCS(=O)(=O)C1 (stereo not drawn)	-210
O=C(c1cc2cc([N+](=O)[O-])ccc2s1)N1CCCCC1	-71
CSC1=C(C#N)C(c2ccc(Cl)cc2)C2=C(CC(C)(C)CC2=O)N1 (stereo not drawn)	n
CCc1cc2c(N=Nc3c(O)[nH]c4ccccc34)ncnc2s1	-62
COc1ccc(Nc2nc(-c3c[nH]c4ccccc34)cs2)cc1	-255.3
CCc1nc(SCc2ccc(OC)cc2)n[nH]1	-82
Cc1cccn2c(=O)c(C=Nc3ccc(Cl)cc3)c(NCCO)nc12	-90.9
CN(C)CCCN(C(=O)c1ccco1)c1nc(-c2ccc(Cl)cc2)cs1	-75
N/C(=N\OC(=O)c1ccccc1[N+](=O)[O-])c1cccnc1	-96.9
N/C(=N\OC(=O)CSc1ccccc1)c1ccncc1	-90.7
Cc1c(CCC(=O)O)c(=O)oc2cc3oc4c(c3cc12)CCCC4	n
O=C(/C=C/c1ccc(Cl)cc1Cl)Nc1cccc(S(=O)(=O)NC2=NCCCCC2)c1	-67
Cc1ccc(CNc2nc(C)cs2)cc1	-112.1
Cc1cccnc1NC(=O)c1sc2ccccc2c1Cl	-70.3
COc1c(C(=O)NCCSC(C)(C)C)ccc2ccccc12	-62
O=C(Nc1nccs1)c1cn2ccccc2n1	n
CCC(CO)Nc1ncnc2c1cnn2-c1ccc(OC)cc1 (stereo not drawn)	-75
CCCC1CCC(c2ccc(OCC)cc2)=CC1=O (stereo not drawn)	-216
COc1ccc(-c2nc(-c3ccccc3OC)no2)cc1OC	-230.9
CCOc1ccc2nc3sc(C(=O)N4CCN(C)CC4)c(N)c3cc2c1	-80.3
Cc1ccc2c(c1)=C(c1sc(N(C)c3ccc(O)cc3)nc1O)C(=O)N=2	-68.4
SMILES	aSyn UTR act
COc1ccccc1C(=O)/C=C/c1ccc(N2CCCCC2)c([N+](=O)[O-])c1	-215.9
Cc1cccc2sc(NNC(=O)c3ccc(S(=O)(=O)N4CCc5ccccc5C4)cc3)nc12	n
Cn1nc(-c2ccc(Cl)cc2)nc2c(=O)n(C)c(=O)nc1-2	n
Cc1cc(C(=O)N/N=C/c2ccccc2Br)no1	-68.4
Cc1ccc(N=Nc2c(O)n(CN3CCOCC3)c3ccccc23)cc1	-116
CNC(C)C#Cc1ccc2c(=O)c3cc(C)c(C)cc3oc2c1 (stereo not drawn)	-227
CS(=O)(=O)N1N=C(c2ccc(Br)cc2)CC1c1cccs1 (stereo not drawn)	-117.5
COc1cccc(C2=NO[C@@H]3C(=O)N(c4ccc5c(c4)OCCO5)C(=O)[C@H]23)c1OC	-80.8
CN1CCN(S(=O)(=O)c2ccc(Br)c3nsnc23)CC1	-70
c1ccc2oc(SCc3nc4ccccc4s3)nc2c1	-149
N/C(=N\OC(=O)Cc1ccccc1)c1ccccn1	-76.6
Nc1ncnc(N)c1N=Nc1ccccc1	n
O=C(COC(=O)c1cc(=O)[nH]c2ccccc12)Nc1nc(-c2ccccc2)cs1	-73
O=C(NNC(=O)c1cccnc1SCc1cccc([N+](=O)[O-])c1)c1ccccn1	n
CN1CCN(c2ccc(NC(=O)c3cc4ccccc4o3)cc2)CC1	-64.0
NC1=NC2=C(CCCC2)C2(CCCCC2)S1	n
Cc1ccc(-n2nc(C)c(NC(=O)CCl)c2C)cc1	-146.4
COc1cccc(NC(=O)c2ccccc2Br)c1	-106
